Screening results (PubChem)
gsp antagonist – antagonists of gsp mutant (McCune-Albright syndrome) | gsp-mutant cells, cAMP HTRF, 30 min | Potency, µM (top dose mostly 76.9 µM), hits mostly inhibitors | 340,000 tested, 0.4% active; calls by dose curve; cell line not stated here;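 further: intracellular cAMP measured with PDE inhibitor Ro 20-1724 present during compound exposure; nearly all actives have a fitted effect of over 65% in size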
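HTRF cAMP measurement after 30 min RT detection following 30 min, 37C compound treatment alongside […] (added as 300 uM solution) in G418-selected cells seeded at 2000/well and grown 16–24 h.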
BRCA1 expr up – increases BRCA1 expression. Potency, µM (doses to about 46.1 µM), hits mostly activators. 380,000 tested, 1.1% active. MCF7-BRCA1-FFLuc reporter, luminescence, 48 h; response scale: scaled: vehicle 0%, 10 µM genistein 100%. AID 624202; further: nearly all actives have a fitted effect of over 80% in size
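MCF7-BRCA1-FFLuc, 2000 cells/well; 2 h attach, 37 °C/5% CO2; compound 48 h; luciferase substrate 15 min; luminescence end-point. Norm. to genistein 10 microM max activation and DMSO; concentration-response curves fitted.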
IL-2 act – activates IL-2 in a cell-based reporter assay; IL-2 activation reporter assay, cell-based qHTS; stimulated with anti-CD3/CD4/CD28 beads; in transgenic mouse T cells; activation, % (series mostly up to about 46 µM); 360,000 tested, 0.065% active; AID 652025; in the data active means activation above about 50%; inconclusive means mostly about 30% to 49%
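EGFP and DsRed fluorescence is measured by plate cytometry in unstimulated transgenic mouse T cells exposed to compound for 60 minutes, then stimulated 18 hours at 37 degrees C with anti-CD3/anti-CD4 beads plus anti-CD28.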
gsp agonist – gsp mutant agonism. gsp mutant cells, cAMP HTRF, 30 min. Potency, µM (doses to about 76.9 µM), actives largely listed as activators. 340,000 tested, 0.13% active; active means well fitted activation curve with a large enough effect; inconclusive means small, poorly fitted or top-dose-only effect, or another doubt; inactive means no such curve, though single readings can be large or run the other way; cell line not stated here;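 further: phosphodiesterase inhibitor Ro 20-1724 added with compounds to block cAMP breakdown; nearly all actives have a fitted effect of over 60% in size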
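Cells in DMEM/10% FBS with G418 were pretreated with compounds in DMSO plus […] (300 uM stock) for 30 min at 37C. cAMP was measured by HTRF (cAMP-d2 plus anti-cAMP antibody-K) after 30 min at room temperature.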
IDH1 R132H inh – inhibitors of human mutant IDH1 R132H; O75874; IDH1-R132H enzyme, NADPH consumption, diaphorase/resazurin fluorescence; Potency, µM (titrated, usually from 76.6 µM), most hits filed as inhibitors; 390,000 tested, 0.093% active; AID 602179; further: nearly all actives have a fitted effect of over 65% in size
Target sequence (O75874 whole entry R132H, stated change not applied): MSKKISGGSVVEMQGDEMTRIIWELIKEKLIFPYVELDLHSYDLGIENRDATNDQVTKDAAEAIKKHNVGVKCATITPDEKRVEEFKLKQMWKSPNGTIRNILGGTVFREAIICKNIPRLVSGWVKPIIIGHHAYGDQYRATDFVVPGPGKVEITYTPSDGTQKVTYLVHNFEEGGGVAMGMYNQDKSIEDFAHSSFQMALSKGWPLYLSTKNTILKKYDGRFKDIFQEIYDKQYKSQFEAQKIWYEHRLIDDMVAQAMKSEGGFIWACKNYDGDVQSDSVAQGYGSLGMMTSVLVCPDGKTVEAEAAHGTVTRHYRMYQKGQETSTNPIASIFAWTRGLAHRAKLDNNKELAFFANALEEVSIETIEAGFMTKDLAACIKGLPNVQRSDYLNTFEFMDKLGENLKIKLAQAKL
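IDH1-R132H (0.5 ug/mL dispensed) in pH 7.5 Tris buffer was preincubated 30 min with compound, then given a substrate mix of 0.016 mM NADPH and 2 mM alpha-KG for 80 min at room temperature; remaining NADPH was read by diaphorase/resazurin fluorescence.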
Hits are given with their value; [ ] = dose if it differs, or a comment. A selection: hits, their analogues and other compounds. The true share with any hit is near 1.5%. Unless noted, the call rests on the fitted dose curve; in most records, active means well fitted curve in the direction sought with a large enough effect; inconclusive means small, poorly fitted or top-dose-only effect, or another doubt; inactive means no such curve, though single readings can be large; an effect the other way counts as inactive or inconclusive.

Cc1cc(N(C)Cc2ccccc2)n2nc(-c3ccc(C(C)(C)C)cc3)nc2n1 was read as BRCA1 expr up inactive and IDH1 R132H inh inactive.
CCCCn1cnc2c(SCc3cccc(F)c3)nc(N)nc21 was read as gsp antagonist inactive, BRCA1 expr up inactive, IL-2 act inactive, gsp agonist inactive and IDH1 R132H inh inactive.
For O=C(CSc1nc2ccccc2n1S(=O)(=O)c1ccccc1)N1CCCCC1 the results were gsp antagonist inactive, BRCA1 expr up 14.1µM, IL-2 act inactive, gsp agonist inactive and IDH1 R132H inh inactive.
`O=C(CNC(=O)c1ccc2ccccc2c1)NC1CCCCC1` gave gsp antagonist inactive, BRCA1 expr up inactive, IL-2 act inactive, gsp agonist inactive[15.4 µM] and IDH1 R132H inh inactive.
Screening Cc1c(Cl)cccc1NC(=O)CCn1cnnn1 returned BRCA1 expr up inactive and IDH1 R132H inh inactive.
For CC(CC(=O)N1CCN(c2cccc(Cl)c2)CC1)S(=O)(=O)c1ccc2c(c1)NC(=O)CO2 (configuration not stated) the results were gsp antagonist 28µM, BRCA1 expr up inactive, IL-2 act inactive, gsp agonist inactive and IDH1 R132H inh inactive.
`COc1ccc2cc(C3=CCCCC3)ncc2c1` gave gsp antagonist inactive, BRCA1 expr up 2.8µM, IL-2 act inactive and IDH1 R132H inh inactive.
Cc1ccc(NC(=O)CSCc2ccco2)cc1 was read as gsp antagonist inactive, BRCA1 expr up 10µM, IL-2 act inactive, gsp agonist inactive and IDH1 R132H inh inactive.
COc1ccc(NC(=O)C(c2ccc(OC)cc2)N(Cc2ccco2)C(=O)CC2NC(=O)NC2=O)cc1 (configuration not stated) was read as gsp antagonist inactive, BRCA1 expr up inactive, IL-2 act inactive, gsp agonist inactive[15.4 µM] and IDH1 R132H inh inactive.
Screening COc1ccccc1C1CCN(c2cc(O)ccc2[N+](=O)[O-])CC1 returned gsp antagonist 32µM, BRCA1 expr up inactive, IL-2 act inactive, gsp agonist inactive[15.4 µM] and IDH1 R132H inh inactive.
For COc1cc(NC(=O)CN(c2cc(C)cc(C)c2)S(=O)(=O)c2c(C)[nH]c(=O)[nH]c2=O)cc(OC)c1 the results were gsp antagonist inactive, BRCA1 expr up inactive, IL-2 act inactive, gsp agonist inactive and IDH1 R132H inh inactive.
Screening COc1ccc(C2CC2/C(=N/O)c2ccccc2)cc1 (configuration not stated) returned BRCA1 expr up 11µM, IL-2 act inactive, gsp agonist inactive[15.4 µM] and IDH1 R132H inh inactive.
For O=C(c1ccc(CSc2nc3ccncc3n2Cc2cccc(F)c2)cc1)N1CCCCCC1 the results were IDH1 R132H inh inactive.
Cc1nnc(NC(=O)C2CCCC2)s1 was read as gsp antagonist inactive, BRCA1 expr up inactive, IL-2 act inactive, gsp agonist inactive and IDH1 R132H inh inactive.
For COc1cc(Cn2c3ccc(NC(=O)CCc4ccccc4)cc3c(=O)n2C)ccc1F the results were BRCA1 expr up inactive and IL-2 act inactive.
For Cn1c(CN2CCCCC2)nc2cc(NC(=O)c3ccccc3)ccc21 the results were gsp antagonist inactive, BRCA1 expr up inactive, IL-2 act inactive, gsp agonist inconclusive and IDH1 R132H inh inactive.
Screening O=c1oc2c(O)cccc2cc1-c1nc2ccccc2[nH]1 returned gsp antagonist inactive, BRCA1 expr up inactive, IL-2 act inactive, gsp agonist inactive[15.4 µM] and IDH1 R132H inh inactive.
Screening CC1CCCN(CCCNC(=O)c2ccc3c(c2)N(Cc2ccc(Cl)cc2)C(=O)c2ccccc2S3(=O)=O)C1 (configuration not stated) returned IDH1 R132H inh inactive.
O=C(CCN1C(=O)c2ccccc2C1=O)N1CCOCC1 was read as gsp antagonist inactive, BRCA1 expr up inactive, IL-2 act inactive, gsp agonist inactive and IDH1 R132H inh inactive.
`O=C(N[C@@H](Cc1ccccc1)C(=O)NC1CCCCCC1)c1ccco1` gave gsp antagonist inactive, BRCA1 expr up 11µM, IL-2 act inactive, gsp agonist inactive and IDH1 R132H inh inactive.
NC(=O)c1ccccc1NCC(=O)c1ccc(Cl)cc1 was read as gsp antagonist inactive, BRCA1 expr up inactive, IL-2 act inactive, gsp agonist inactive and IDH1 R132H inh 52µM.
CC(/C=N/Nc1nnc(C)c(=O)[nH]1)=C\c1ccccc1 was read as gsp antagonist inactive, BRCA1 expr up 10µM, IL-2 act inactive, gsp agonist inactive and IDH1 R132H inh inactive.
Screening CCOc1ccc2nc(NC(=O)CCC(=O)c3cccs3)sc2c1 returned gsp antagonist inactive, BRCA1 expr up 1.8µM, IL-2 act inactive, gsp agonist inactive and IDH1 R132H inh inactive.
Screening c1ccc(Nc2nc(-c3ccccc3)c(-c3ccccc3)s2)cc1 returned BRCA1 expr up inactive.
